Laboratory results reported in the supplement of paper PMC6607015.
Where a name gives a salt, the structure may show the parent alone.

Tests used:
Settings in all cases: compound concentration in added solution (µM; 5 µl added to 20 µl cells): 10; 18 h
A431 [1] = experiment: LBPA endosome anti-LBPA integrated intensity (sum per cell), Z-score; higher = more LBPA staining
Procedure, shortened: (§1)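 In duplicate 384-well imaging plates, 3,500 HeLa MZ or A431 cells in 20 µl per well were seeded onto 5 µl of 10 µM compound solution. The cells were incubated for 18 h, fixed in 4% PFA and stained with 6C4 anti-LBPA antibody, filipin, propidium iodide and CellTracker green before four 20× images were acquired per well. Values are AcuityXpress-normalised Z-scores of per-cell integrated LBPA or filipin intensity, obtained by MetaXpress segmentation over the whole cell or in LBPA endosomes.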

HeLa MZ [2] = experiment: as above
Procedure, shortened: as §1

A431 [3] = experiment: whole-cell filipin (free cholesterol) integrated intensity, Z-score; higher = more cholesterol staining
Procedure, shortened: as §1

HeLa MZ [4] = experiment: as above
Procedure, shortened: as §1

A431 [5] = experiment: filipin (cholesterol) integrated intensity within LBPA endosomes, Z-score; higher = more cholesterol in LBPA endosomes
Procedure, shortened: as §1

HeLa MZ [6] = experiment: as above
Procedure, shortened: as §1

SMILES	LBPA endosome anti-LBPA integrated intensity (z-score) (A431 [1])	LBPA endosome anti-LBPA integrated intensity (z-score) (HeLa MZ [2])	whole-cell filipin (z-score) (A431 [3])	whole-cell filipin (z-score) (HeLa MZ [4])	filipin (z-score) (A431 [5])	filipin (z-score) (HeLa MZ [6])
COc1cc2nc(N3CCN(C(=O)C4COc5ccccc5O4)CC3)nc(N)c2cc1OC (centres undefined) [Doxazosin mesylate]	3.8	3.08	2.89	1.62	2.83	2.39
Cc1onc(-c2ccccc2Cl)c1C(=O)N[C@@H]1C(=O)N2[C@@H]1SC(C)(C)[C@@H]2C(=O)O [Cloxacillin sodium salt]	-0.451	-0.521	-0.641	-0.277	-0.516	-0.434
CC[C@]12CCCN3CCc4c(n(c5ccccc45)C(=O)C1)[C@@H]32 [Eburnamonine (-)]	-0.525	-1.3	-0.836	-2.15	-0.422	-0.458
Cc1ncc([N+](=O)[O-])n1CCO [Metronidazole]	-0.639	-1.28	-1.11	-0.583	-0.459	-0.544
Cn1nnnc1SCC1=C(C(=O)O)N2C(=O)[C@@H](NC(=O)[C@H](O)c3ccccc3)[C@H]2SC1 [Cefamandole sodium salt]	-0.486	-0.416	-0.496	0.0398	-0.431	-0.551
Cc1cc(=O)n(-c2ccccc2)n1C [Antipyrine]	-0.333	-0.475	-0.316	-0.0627	-0.425	-0.342
CC(CN1c2ccccc2Sc2ccccc21)N(C)C (centres undefined) [Promethazine hydrochloride]	2.24	1.7	2.37	0.806	2.23	1.73
CCCC1O[C@@H]2C[C@H]3[C@@H]4CCC5=CC(=O)C=C[C@]5(C)[C@H]4[C@@H](O)C[C@]3(C)[C@]2(C(=O)CO)O1 (some centres undefined) [Budesonide]	-0.313	-0.695	0.452	0.254	-0.143	0.318
C=CCOC(Cn1ccnc1)c1ccc(Cl)cc1Cl (centres undefined) [Enilconazole]	-0.206	-0.741	0.571	0.192	-0.128	-0.352
CC(=O)c1ccc2c(c1)N(CCCN(C)C)c1ccccc1S2 [Acetopromazine maleate salt]	1.92	2.14	0.736	-0.149	1.18	1.7
Oc1c(I)cc(Cl)c2cccnc12 [Clioquinol]	-0.492	-0.976	-0.314	0.216	-0.526	-0.604
COc1cc2ncnc(Nc3ccc(F)c(Cl)c3)c2cc1OCCCN1CCOCC1 [Gefitinib]	3.94	2.43	0.816	0.788	2.49	2.83
CO[C@@H]1[C@@H](O[C@@H]2O[C@H](C)[C@@H](O[C@H]3C[C@@](C)(O)[C@@H](OC(=O)CC(C)C)[C@H](C)O3)[C@H](N(C)C)[C@H]2O)[C@@H](CC=O)C[C@@H](C)[C@@H](O)/C=C/C=C/C[C@@H](C)OC(=O)C[C@H]1OC(C)=O [Josamycin]	0.115	-0.222	-0.459	-0.645	-0.106	-0.348
Cc1c(-c2ccccc2)oc2c(C(=O)OCCN3CCCCC3)cccc2c1=O [Flavoxate hydrochloride]	-0.643	-0.619	-0.892	-0.899	-0.515	-0.534
CCn1cc(C(=O)O)c(=O)c2cc(F)c(N3CCNCC3)cc21 [Norfloxacin]	-0.548	-0.705	-0.938	-1.18	-0.584	-0.612
CC(=O)OC(C)C[N+](C)(C)C (centres undefined) [Methacholine chloride]	-0.38	0.107	-0.0801	-0.293	-0.383	-0.341
CC[N+](CC)(CC(=O)Nc1c(C)cccc1C)Cc1ccccc1 [Denatonium benzoate]	-0.32	-0.985	-0.241	-0.0671	-0.379	-0.548
CN1CCN(C(c2ccccc2)c2ccccc2)CC1 [Cyclizine hydrochloride]	-0.35	0.424	-0.0386	-0.181	-0.285	0.0272
COc1ccc(/C=C/C(=O)Nc2ccccc2C(=O)O)cc1OC [Tranilast]	-0.353	-0.361	-0.609	-0.648	-0.443	-0.608
CN1CCC(=C2c3ccccc3CC(=O)c3sccc32)CC1 [Ketotifen fumarate]	0.0746	0.508	0.273	-0.159	0.289	0.175
CN(C)[C@@H]1C(O)=C(C(N)=O)C(=O)[C@@]2(O)C(O)=C3C(=O)c4c(O)ccc(Cl)c4[C@@](C)(O)[C@H]3C[C@@H]12 [Chlortetracycline hydrochloride]	-0.612	-0.752	-1.07	-1.11	-0.66	-0.819
CC(C)(C)C(=O)OCOC(=O)[C@@H]1N2C(=O)[C@@H](NC(=O)[C@H](N)c3ccccc3)[C@H]2SC1(C)C [Pivampicillin]	-0.161	0.0846	0.0929	-0.0816	-0.266	-0.41
O=C(OCCOCCO)c1ccccc1Nc1cccc(C(F)(F)F)c1 [Etofenamate]	-0.474	-0.295	-0.883	-1.24	-0.564	-0.692
CC1(C)O[C@@H]2C[C@H]3[C@@H]4CCC5=CC(=O)CC[C@]5(C)[C@@]4(F)[C@@H](O)C[C@]3(C)[C@]2(C(=O)CCl)O1 [Halcinonide]	-0.266	-0.708	-0.0733	0.0912	-0.203	-0.18
